Data from PubChem BioAssay (NCATS).
Records with an inconclusive call do not appear. Where a call stands in place of a potency, no number is given. Calls of active or inactive are those of the source. Calls follow the shape of the full dose curve.

Assay: Confirmatory qHTS for VERO E6 Cytotoxicity Assay: Counterscreen for SARS-CoV-2 CPE Assay (AID 1508605); also: nearly all actives have a fitted effect of over 60% in size
Details: cell viability luminescence; series mostly up to 20 µM
Potency is read from the fitted curve at half-maximal effect.

Q: For `O=C1NC(=O)/C(=C\c2ccc(-c3ccc(F)cc3)o2)S1`, which Potency is on record?
A: The Potency was “inactive”.

Q: Which Potency does the source give for `Nc1nc(OC(c2ccc(-c3cccc(F)c3)cc2)C(F)(F)F)cc(-c2ccc(C[C@H](N)C(=O)O)cc2)n1` (stereo partly specified) here?
A: The Potency was “inactive”.

Q: With `COCCNCc1ccc(-c2cc3nccc(Oc4ccc(NC(=O)C5(C(=O)Nc6ccc(F)cc6)CC5)cc4F)c3s2)nc1` as the compound, how does the Potency read?
A: Its Potency is 5.01 µM (active).

Q: For `c1ccc2c(-c3cnn4cc(-c5ccc(OCCN6CCOCC6)cc5)cnc34)ccnc2c1`, which Potency is on record?
A: Its Potency is “inactive”.

Q: With `COC(=O)[C@]1(C)CC[C@]2(C)CC[C@]3(C)C4=CC=C5C(=CC(=O)C(O)=C5C)[C@]4(C)CC[C@@]3(C)[C@@H]2C1` as the compound, how does the Potency read?
A: Its Potency is 1.01 µM (active).

Q: Which Potency does the source give for `Nc1nc(Nc2ccc3c(c2)CC[C@@H](N2CCCC2)CC3)nn1-c1cc2c(nn1)-c1ccccc1CCC2` here?
A: The Potency was 10 µM (active).
